# In PubChem BioAssay AID1645855 (Buhrlage Lab, Dana-Farber Cancer Institute and Novartis …, 2021):
# The campaign covered roughly 47,000 compounds. About 3,100 (6.6%) were called active. The sample holds actives, similar compounds and a random draw of the others, so the mix is not that of the screen. Unmarked numbers belong to inactive results. Rule as the data show it: active = inhibition above about 30%; inactive = the rest.
# Biological target: Ubiquitin carboxyl-terminal hydrolase 17-like protein 5 (Homo sapiens) (UniProt A8MUK1)
# Sequence (A8MUK1 whole entry, looked up): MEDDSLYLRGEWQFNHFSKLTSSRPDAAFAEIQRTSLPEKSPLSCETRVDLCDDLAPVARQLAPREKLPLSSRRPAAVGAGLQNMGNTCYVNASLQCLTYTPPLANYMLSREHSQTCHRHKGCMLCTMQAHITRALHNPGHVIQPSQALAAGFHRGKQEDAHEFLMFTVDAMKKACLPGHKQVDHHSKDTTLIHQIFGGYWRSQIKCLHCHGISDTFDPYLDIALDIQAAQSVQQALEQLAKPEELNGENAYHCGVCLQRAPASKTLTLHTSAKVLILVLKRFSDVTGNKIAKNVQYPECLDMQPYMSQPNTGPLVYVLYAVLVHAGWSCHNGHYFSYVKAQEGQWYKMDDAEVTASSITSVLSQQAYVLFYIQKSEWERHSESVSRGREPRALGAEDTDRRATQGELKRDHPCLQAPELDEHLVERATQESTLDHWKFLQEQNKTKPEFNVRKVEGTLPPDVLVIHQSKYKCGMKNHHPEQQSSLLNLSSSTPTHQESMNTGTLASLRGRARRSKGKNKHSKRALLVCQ
# Test: blocks human USP17 ubiquitin-rhodamine cleavage (AID 1645855)
# Details: purified USP17, Ub-rhodamine cleavage fluorescence, 3 h; at 50 µM; stronger effect = higher value
row,Compound,inhibition
1,O=C(NC1CC1)C1CCN(c2ncccc2-c2nc(-c3ccccc3)no2)CC1,17.4%
2,Cc1noc(-c2ccc3nnc(CC(=O)Nc4ccc(C)c(F)c4)n3c2)n1,-2.57%
3,O=C(NCc1ccc2c(c1)OCO2)c1ccc(CS(=O)c2ccc(Cl)cc2)o1 (configuration not stated),-0.0116%
4,O=C(COC(=O)CCc1nc2ccccc2c(=O)[nH]1)Nc1ccc(N2CCOCC2)cc1,-1.46%
5,CC(C)NC(=O)N1CCCN(C2CCN(Cc3ccccc3)C2=O)CC1 (configuration not stated),-36.9%
6,O=C(Cc1cccc(C(F)(F)F)c1)Nc1cccn2ncnc12,-3.85%
7,COc1cnc(CSc2nccc(C)n2)cc1OCC(=O)Nc1ccc(C)cc1C,2.43%
8,Cc1ccccc1CNC(=O)Cn1c(=O)ccn(Cc2ccc(F)cc2)c1=O,42.9% (active)
9,COc1ccc2[nH]c3c(c2c1)CCN1C(=O)N([C@@H](C)C(=O)NCC(=O)O)C(=O)[C@]31C,9.34%
10,Cc1ccc(S(=O)(=O)NC2=NC(c3ccccc3)c3cc(Cl)ccc3N2)cc1 (configuration not stated),10.4%
11,CCc1nnc(NC(=O)C2CCN(C(=O)c3ccc(F)cc3)CC2)s1,5.9%
12,Oc1cccc2nc3c(O)cccc3nc12,96.1% (active)
13,COc1ccc2[nH]c(C)c(CCNC(=O)c3cccs3)c2c1,0.591%
14,CCC(Oc1ccccc1)C(=O)NCc1ccc2c(c1)OCO2 (configuration not stated),-0.19%
15,CCOc1ccc(C(=O)C[n+]2cc(-c3ccccc3)n3c2CCC3)cc1,3.07%
16,CC1=C(c2ccc(F)cc2)S(=O)(=O)N=C1Nc1ccccc1Cl,22.6%
17,O=C(NCc1ccccc1)c1noc2c1CCc1sccc1-2,4.73%
18,CCN1CCN(c2nc(F)c3c(c2F)S(=O)(=O)CCN3CC2CCCO2)CC1 (configuration not stated),16.6%
19,CCCc1cc(=O)oc2cc(OCC(=O)NCc3ccc(OC)cc3)ccc12,30.6% (active)
20,COc1ccc(-c2nc(-c3nnn(Cc4cccc(F)c4)c3C)no2)cc1,-0.491%
21,COc1ccccc1CNC(=O)c1ccc(-n2nc(C)c3c2CCCC3=O)cc1,-3.98%
22,COc1ccc2[nH]cc(CCNC(=O)Cc3csc(-c4cc(OC)c(OC)c(OC)c4)n3)c2c1,8.14%
23,CC(=O)NC(Cc1ccccc1C)C(=O)NC1CCN(C(=O)Nc2cccc(C)c2)CC1 (configuration not stated),1.56%

row,Compound,inhibition
1,Cc1noc(C2(NC(=O)Cc3ccccc3C)CCCCC2)n1,-5.54%
2,COc1ccccc1Cc1cnc(C2CCCN(C(=O)c3ccnc(C)n3)C2)o1 (configuration not stated),-2.9%
3,Cn1nc(C(=O)Nc2ccc(F)cc2)c(=O)c2ccccc21,32.8% (active)
4,COc1cc2c(cc1OC)CN(C(=O)c1cc(=O)c3ccccc3o1)CC2,8.62%
5,O=C1CCC(=O)N(O)CCCCCNC(=O)CCC(=O)N(O)CCCCCNC(=O)CCC(=O)N(O)CCCCCN1,23.5%
6,O=C1Nc2ccccc2C1c1c(-c2ccccc2Cl)[nH]c2[nH]c(=O)[nH]c(=O)c12 (configuration not stated),8.48%
7,COc1ccc(CNC(=O)CCc2c(C)nn(-c3cc(N(C)C)ncn3)c2C)cc1,-0.38%
8,O=C(NCCc1ccccc1)N1CC[C@@H]2CN(Cc3cccnc3)S(=O)(=O)[C@@H]2CC1,-8.52%
9,Nc1nc(N)nc(CN2C(=O)NC(Cc3ccccc3)(c3ccccc3)C2=O)n1 (configuration not stated),-1.99%
10,CC1=C(c2ccc(C)cc2)S(=O)(=O)NC1=NCc1cccc(Br)c1,46% (active)
11,O=C(CN1CC(=O)c2ccccc2S1(=O)=O)Nc1ccccc1,-5.61%
12,Cc1nc2c(c(C)c1CCC(=O)Nc1ccccc1F)c(=O)n(C)c(=O)n2C,-0.603%
13,COc1ccc2c(Sc3ccccc3)c(C(=O)NCc3ccc4c(c3)OCO4)[nH]c2c1,-5.49%
14,CCN1C[C@@]23CN(C(=O)c4ccc(OC)cc4)C[C@@H](C[C@@H]2S1(=O)=O)O3,0.859%
15,Cc1ccc(CN2C(=O)CS(=O)(=O)C(C)C2=O)cc1 (configuration not stated),0.155%
16,Cc1nn(-c2ccccc2)c2c1c(C)c(CCC(=O)N1CCN(c3ccc(F)cc3)CC1)c(=O)n2C,5.08%
17,CCCNC(=O)c1ccc(Nc2cc(C)nc3nc(-c4cccnc4)nn23)cc1,7.85%
18,CN1CCn2c(-c3cccnc3)cnc2C12CCN(Cc1cccnc1)CC2,-23.9%
19,Cc1sc(NC(=O)CS(=O)(=O)c2ccc(F)cc2)c(C(N)=O)c1C,-84%
20,O=C(COc1cccc2ccc(N3CCC(Cc4ccccc4)CC3)nc12)Nc1cccc(F)c1,46.2% (active)
21,Cc1noc(C)c1CN1C[C@H](OCc2ccccn2)[C@H]2OCCC[C@H]21,-5.79%
22,CC(C)N1CCN(C(=O)Cn2c(=O)n(-c3ccccc3)c3ncccc32)CC1,-9.73%
23,O=C(Cc1cccc(F)c1)NC1(c2nc(C3CC3)no2)CCCCC1,5.03%

row,Compound,inhibition
1,O=C(Nc1cccnc1Cl)c1noc2c1COc1ccccc1-2,15%
2,COC(=O)c1ccc(CN2CCN(c3cnn4cnnc4c3)CC2)cc1,0.152%
3,Cc1nn(-c2cccc(F)c2)c2c1C(C(=O)c1cc3ccccc3o1)CC(=O)N2 (configuration not stated),2.88%
4,O=C(Cc1ccccc1Cl)Nc1ccc(N2CCOCC2)cc1,31.6% (active)
5,Cc1cccc(-c2noc(Cc3nnc(-c4ccccc4)o3)n2)c1,-20.8%
6,CC1CCN(S(=O)(=O)c2cccn(CC(=O)Nc3ccc(F)cc3)c2=O)CC1,-5.61%
7,COc1ccc(CCNC(=O)CCCn2c(=O)c3ccccc3n(CC(=O)OCc3ccccc3)c2=O)cc1OC,40.5% (active)
8,Cc1ccc(Nc2nc(O)c(CC(=O)Nc3ccc(C(C)C)cc3)s2)cc1C,6.68%
9,COc1ccccc1NC(=O)C1=C(C)Nc2ncnn2C1c1ccc(C)o1 (configuration not stated),0.179%
10,N#Cc1ccc(OCC(=O)Nc2ccccc2N2CCCCC2)cc1,8.45%
11,O=C(NCCc1ccc(F)cc1)c1ccc(S(=O)(=O)Nc2ccccc2F)cc1,13.4%
12,COc1ccc2ncc(S(=O)(=O)c3ccccc3)c(N3CCOCC3)c2c1,-6.05%
13,Cc1ccn2cc(-c3ccc(NS(=O)(=O)c4cc(C)c(C)cc4C)cc3)nc2n1,-32.9%
14,COc1cccc([C@@H]2C[C@]3(C)NC(=O)CCCC[C@@H]3N2C(=O)c2cnn(C)c2)c1,-8.06%
15,COc1cccc(NC(=O)C2Cc3ccccc3N2C(=O)c2ccccc2)c1 (configuration not stated),57.8% (active)
16,CCS(=O)(=O)n1nc(NCc2ccccc2)nc1NCc1ccccc1,1.97%
17,O=C(NCc1ccccc1)c1cc(-c2ccncc2)n[nH]1,-3.2%
18,CCCCn1c(=O)[nH]c2c(c1=O)CCC2,4.26%
19,CC(C)Cc1noc(CN2CCC3(CC2)CC3c2nnc(-c3cccc(F)c3)o2)n1 (configuration not stated),0.0905%
20,CCCSc1nc(NCC2CCCO2)c2c3c(sc2n1)COC(C)(C)C3 (configuration not stated),-37.2%
21,COc1ccc(-c2noc(-c3cccc(OCC(=O)NC(C)C)c3)n2)cc1,-0.296%
22,COc1ccccc1Cn1cnc2c([nH]c3cc(OC)c(OC)cc32)c1=O,58% (active)
23,O=C(COC(=O)c1ccc2[nH]c3c(c2c1)CCCC3)Nc1ccc(N2CCOCC2)cc1,31% (active)

row,Compound,inhibition
1,CC(C)n1ncc2[nH]c(C3CCCN(C(=O)Nc4ccc(F)cc4)C3)nc21 (configuration not stated),-4.82%
2,CNC(=O)c1cnc2scc(-c3ccccc3)n2c1=O,1.82%
3,COCC(=O)OCc1cc(=O)oc2cc(O)ccc12,14.9%
4,O=S(=O)(c1ccc(S(=O)(=O)N2CCN3CCCC3C2)cc1)N1CCOCC1 (configuration not stated),-8.52%
5,Cc1ccc(-n2c3c(c(=O)[nH]c2=O)CN(Cc2ccco2)CN3)cc1,-9.75%
6,O=C(CNC(c1ccccc1)c1ccccc1)Nc1ccc(F)cc1,3.76%
7,COc1c(O)c2c(=O)cc(OC)c3c4c(OC)cc(=O)c5c(O)c(OC)c(CC(C)OC(=O)c6ccccc6)c(c(c1CC(C)OC(=O)Oc1ccc(O)cc1)c23)c54 (configuration not stated),39.4% (active)
8,Cc1nn(-c2ccccc2)c(C)c1S(=O)(=O)N1CCN(c2ccccn2)CC1,-17.2%
9,COc1ccc(CC(=O)Nc2cnc(-c3ccccc3)nc2)cc1,2.89%
10,Cc1ccc(NC(=O)CCOc2ccccc2)cc1S(=O)(=O)Nc1ccccc1Cl,39.7% (active)
11,Cc1ccc(-c2nc(-c3cccc(-c4ccnn4C)c3)no2)cc1,5.04%
12,COc1cccc(CNS(=O)(=O)c2cc3[nH]c4c(c3cc2C)C(=O)CCC4)c1,-25.1%
13,Cc1nn(-c2cccc(F)c2)c2c1c(C)c(CCC(=O)NCc1ccccn1)c(=O)n2C,32.6% (active)
14,Cc1c(Cc2ccccc2)sc(NC(=O)c2cccnc2)c1C(N)=O,10.7%
15,Cc1cc(F)ccc1NC(=O)Cc1n[nH]c(Cc2ccccc2)n1,-9.74%
16,COc1ccc(CNC(=O)c2ccccc2N2C(=O)N3CCc4c([nH]c5ccccc45)[C@@]3(C)C2=O)cc1,56.3% (active)
17,CC(=O)Nc1cccnc1-c1ccc(C(=O)Nc2ccc(C)c(C)c2)cc1,6.52%
18,CNc1nc2c(c(=O)n1-c1ccccc1OC)CCN(C(=O)N1CCOCC1)C2,-2.32%
19,COc1ccc(CNC(=O)Cn2ncc3ccc(C)cc32)cc1,16.8%
20,CCN1CCN(c2cc(C)c3cc(NC(=O)c4cccnc4)ccc3n2)CC1,-9.13%
21,Cc1nc(SCC(=O)Nc2cc(Cl)cc(Cl)c2)c2oc3ccccc3c2n1,-0.843%
22,c1ccc(-c2ccc(NCc3ccc4c(c3)OCO4)nn2)cc1,71.6% (active)
23,O=C(CSc1cn[nH]n1)Nc1ccc(F)c(Cl)c1,0.831%
